Reference: ChEMBL document CHEMBL3988442, “University of Dundee, Small-Polar-MMV Screening Library” (2021)
The campaign covered roughly 48,000 compounds. About 13,000 (27%) showed an effect of 50% or more. Some of the results follow.

Test system: Wolbachia pipientis
Assay: Anti-Wolbachia Cell-Based Screen
Format: functional
Design: scale not given: in the data most compounds retested in dose-response had high values
Conditions: 5 µM

Structure (SMILES) | Percent Effect [%]
Cn1ccnc1COc1ccc(COC(=O)C2CCCO2)cc1 (configuration not stated) | 0.9583
CNc1ccc(CC2CCCN(C(=O)c3cnccn3)C2)nn1 (configuration not stated) | 132.6
C=C(C)CN(CC)C(=O)c1cc(F)ccc1NS(C)(=O)=O | 23.28
COCC(=O)N1CCCN(Cc2cc(O)c3ccccc3n2)CC1 | -35.6
O=C(c1ccc(Cl)s1)N1CC(c2nc(-c3ccc[nH]c3=O)no2)C1 | -1.237
COCc1cc(CNc2cnn(CC(F)F)c2)ccc1OC | 109.5
COc1c(CNC2(c3noc(C)n3)CCC2)c(C)nn1C.Cl | -0.07917
CCOC1COC2(CCN(S(=O)(=O)c3ccc(F)cc3)CC2)C1 (configuration not stated) | -48.73
Cn1cc(C(=O)NC[C@@H]2OC[C@H]3CN(Cc4ccco4)CC[C@H]32)cn1.O=C(O)C(F)(F)F | 1.243
Cc1nc(CN2CCC23CCN(C(=O)c2ccco2)CC3)cs1 | 98.46
N#CC(NC(=O)CS(=O)(=O)C1CCCC1)c1ccc(F)cc1F (configuration not stated) | 10.46
CCOCC1CN(Cc2cccnc2OC)Cc2cnn(C)c21.O=C(O)C(F)(F)F.O=C(O)C(F)(F)F.O=C(O)C(F)(F)F (configuration not stated) | 2.379
O=C(c1ccsc1)N1CC(C(=O)N2CCOCC2)C2(CCOCC2)C1 (configuration not stated) | -0.6494
COc1cccc2c1OCC(C(=O)NC1CCN(S(C)(=O)=O)CC1)C2 (configuration not stated) | 11.83
Cc1nc(O)cc(C2CCN(C(=O)C(C)Cn3nc(C)nc3C)CC2)n1 (configuration not stated) | -10.44
Cc1ccc(F)c2c1N(C(=O)c1ccc(S(C)(=O)=O)cc1)CCC2 | 11.45
Cc1nc(-c2cnn(C)c2)sc1C(=O)NCc1cccc(CN(C)C)c1 | 4.14
Cc1cnn(CC2CN(Cc3cccc(C(N)=O)c3)CCO2)c1 (configuration not stated) | 99.45
O=C(c1ccc2nncn2c1)N1CCCC(n2ccnc2)C1 (configuration not stated) | 105.7
CCCc1nnc(N2CCC(N3CCCC(O)C3)CC2)o1 (configuration not stated) | 11.24
CCC(CC)(CCCNC(=O)c1c(C)noc1C)C1OCCO1 | -3.207
CC(C)(C)OC(=O)N1CCN(C(=O)c2cnn3c2OCCC3)CC1 | 119.8

Structure (SMILES) | Percent Effect [%]
Cc1cc(C(=O)N2CCNC(=O)C2)c(C)n1CC(F)(F)F | -17.07
CCOCC1CN(S(=O)(=O)c2ccccc2)Cc2nccn2C1 (configuration not stated) | 89.2
COc1cc(CNc2cnn(C(C)(C)C)c(=O)c2Cl)ccn1 | -46.44
CC(C)c1nc(CC(=O)N2CCCC(n3cncn3)C2)cs1 (configuration not stated) | -6.104
Cc1ccc(C)c(OCCNC(=O)[C@@H]2CCCCN2)c1 | -1.478
O=C1CCC2(CCCN(C(=O)Cc3ccccc3)C2)N1 (configuration not stated) | -74.63
Cc1nn(Cc2ccc(C(=O)NCCCN3CCCC3=O)o2)c(C)c1Br | 118.7
O=C(Nc1cccnc1)C1=Cc2ccccc2OC1 | 18.82
O=C(Cn1cccn1)N1CCC(Oc2cnccn2)CC1 | 4.434
Cc1ccc(-c2noc([C@@H]3C[C@H](NC(=O)NC(C)C)CN3C)n2)cc1 | -7.192
c1ncn(CC2CN(CC3CCCC3)CCO2)n1 (configuration not stated) | -0.8263
COc1ccc(CN2C[C@@H]3COC[C@H](N4CCN(C)CC4)[C@@H]3C2)cc1.O=C(O)C(F)(F)F.O=C(O)C(F)(F)F.O=C(O)C(F)(F)F | -28.1
Cc1nn(CN(CC(C)C)C2CC2)c(=O)c2noc(C)c12 | -9.201
Cc1ccc2c(c1)C(NCc1ccccn1)CC2 (configuration not stated) | 6.59
O=S1(=O)C[C@@H]2[C@H](C1)N(Cc1cc(Cl)cc(Cl)c1)CCN2CCO | 13.48
O=S(=O)(c1ccccc1)N1C[C@@H]2COC[C@]2(COCC2CC2)C1 | 4.427
COc1ccc(CC(=O)N2CC(=O)NCC(C)(C)C2)cc1 | 81.26
CCOC(=O)CCC(=O)N1CC(c2nc(Cc3ccccc3)no2)C1 | -13.25
COc1cccc(CN2C[C@@H]3CC[C@@](O)(c4ccccn4)[C@@H]3C2)c1OC.O=C(O)CC(O)(CC(=O)O)C(=O)O | 115.9
Cc1cccc(CN2Cc3[nH]nc(COc4cccnc4)c3C2)n1.O=C(O)C(F)(F)F.O=C(O)C(F)(F)F.O=C(O)C(F)(F)F | 3.508
O=C(C1CC1)N1CCC(O)(CN2CCN(c3ccccc3)CC2)C1 (configuration not stated) | 101.1
COC(=O)c1ccc(N2CCC(C(O)c3ccccc3)CC2)nn1 (configuration not stated) | -10.77

Structure (SMILES) | Percent Effect [%]
CN(C)Cc1nc(-n2cnc(C(=O)NCC3CC3)c2)n2ccccc12 | 123.3
O=C(Nc1cccnc1)N1CCC(n2ccc(C(F)(F)F)n2)CC1 | -10.86
COc1cc(CN2CCC3(CC(Nc4ccncn4)C3)C2)cc(OC)c1 (configuration not stated) | 125.9
CN(CC1Cc2ccccc2CN1C)C(=O)CSc1nccn1C (configuration not stated) | -6.855
CCc1ccc(OCC(O)CN2CCC(O)CC2)cc1 (configuration not stated) | 11.05
O=C(c1cc(Cl)c(Br)[nH]1)N1CCN(Cc2ccco2)CC1 | 4.507
O=C(c1ccc2nccn2c1)N1CCCC1c1noc(C2CC2)n1 (configuration not stated) | 1.976
CS(=O)(=O)c1ccc(O[C@H]2COCCN(Cc3ccncc3)C2)cc1 | 8.188
CC(C)n1ccnc1C1CCCN(c2ccnc3ccccc23)C1 (configuration not stated) | -21.91
Cc1cc(C2CCCN(Cc3ncc(C)o3)C2)n[nH]1 (configuration not stated) | -4.273
CN(CCc1ccccn1)Cc1nccn1Cc1ccccc1 | 8.438
O=S(=O)(NCCc1ccccc1C(F)(F)F)N1CCOCC1 | 96.69
COc1ccc(C)cc1CNCc1ccc(-n2nc(C)cc2C)nc1 | -14.66
O=C(NCCCn1cccn1)C1CCC(=O)N(Cc2ccccc2F)C1 (configuration not stated) | -2.925
CC1c2ncc(Cn3cncn3)n2CCN1C(=O)c1cscn1 (configuration not stated) | 89.1
CC(C)OCCC(=O)Nc1cccc(N2CCN(CC3CC3)CC2)c1 | -21.21
CNC(=O)[C@H]1CO[C@H]2CCN(c3ncc(F)cn3)C[C@H]2C1.O=C(O)C(F)(F)F | 80.41
Cc1nnc2ccc(N3CCN(CCc4ccccn4)CC3)nn12 | 75.62
C=C(C)CN1CCC(NC(=O)NCCc2cccc(C(N)=O)c2)CC1 | -8.268
O=C(CN1CCc2cncnc2C1)N1CCc2sccc2C1 | -26.01
CN(C)c1ncc(NC(=O)N2CCC(CN3CCCC3)C2)cn1 (configuration not stated) | 8.781
Cc1nnc(N2CCC(CS(N)(=O)=O)CC2)c(C#N)c1C | -8.566

Structure (SMILES) | Percent Effect [%]
CNCc1ccc([C@@H]2CN(C(C)=O)C[C@H]2C(N)=O)cc1.Cl | 129.4
COCCCN1CCCC2(CCN(S(=O)(=O)c3cccnc3)C2)C1=O (configuration not stated) | -3.769
C[C@H]1CCCCN1CCCNc1nccc(-c2c[nH][nH]c2=O)n1 | 112
CC(OCC1CC1)C(=O)N1CCCN(Cc2cnn(C)c2)CC1 (configuration not stated) | 6.432
CNC(=O)C1CCN(c2nccc(CCC(F)(F)F)n2)C1 (configuration not stated) | -10.68
Cc1ccc(C)c(Oc2ccc(CNC(=O)C3CCC(=O)N3)cn2)c1 (configuration not stated) | -2.356
CC(C)c1noc(C(C)N2CCN(Cc3cccc(C#N)c3)CC2)n1 (configuration not stated) | 10.45
CN(C(=O)CNCCn1cccn1)C1(C#N)CCCCC1 | -7.323
Cc1nc(CN2CCCC(NCc3cccc4ccccc34)C2)no1 (configuration not stated) | 107.2
CCOc1ccc(N(CCC#N)C(=O)c2ccnc(SC)c2)cc1 | 9.969
CC(C)c1cc(C2CCN(Cc3cc(F)cc(F)c3)CC2)[nH]n1 | 18.27
Cc1n[nH]c2ncc(CNC3CCCN(c4ncccn4)C3)cc12.Cl (configuration not stated) | -16.46
N#Cc1cccc(CS(=O)(=O)NCC(O)Cc2ccccc2)c1 (configuration not stated) | -5.845
Cc1cc(CN(C)C(=O)NCc2ccco2)no1 | 6.91
CC(C)C[C@H](N)C(=O)N1CC2(CCNCC2)c2cc(Cl)ccc21.Cl.Cl | 115.3
N#Cc1cccnc1N1CCCN(C(=O)CCc2cccs2)CC1 | -1.405
CNC(=O)CN1CCC(OCc2ccc(Cl)c(Cl)c2)CC1 | 83.56
COc1cccc2ccc(N3CCC(O)(c4ccc(C)cn4)CC3)nc12 | 110
Cc1nnc(NCc2ccc(Cl)cc2)o1 | -6.045
N#Cc1cccnc1NCc1cccnc1N1CCC(C(N)=O)CC1 | -4.129
Cc1cnn(CCC(=O)N2CCCN(c3ccccc3C#N)CC2)c1 | 106.5
Cc1ncc(CN(C)C(=O)c2ccc(N3CCOCC3)c(F)c2)s1 | 3.379

Structure (SMILES) | Percent Effect [%]
Cn1cnnc1C1CCCN(C(=O)c2cc(Cl)c3c(c2)OCO3)C1 (configuration not stated) | -3.548
Cn1cccc1C(=O)N1CCCC1c1ccc(CN2CCOCC2)cn1 (configuration not stated) | 73.28
CCC(=O)N1CCC2(CCN(Cc3cccc(F)c3)CC2)CC1.O=C(O)C(F)(F)F | -2.197
O=C(NCc1cnn2cccnc12)c1cccc(CC2CCNCC2)c1 | 4.069
Nc1no[n+]([O-])c1C(=O)NCc1ccccn1 | 131.2
OCCN1CCN(Cc2coc(-c3ccccc3Cl)n2)CC1 | 6.785
CN(Cc1ccc(C(=O)NCC2COCCO2)c(=O)[nH]1)CC(C)(C)C (configuration not stated) | -4.558
COc1ccc(F)cc1CN1CCC(O)(CN2CCCCC2)C1 (configuration not stated) | 8.228
Cc1cc(NC(=O)NCCc2ccc(S(N)(=O)=O)cc2)n(C)n1 | -16.74
Cc1noc(C)c1CN1CCCCC1c1nc(-c2ccccc2)no1 (configuration not stated) | 11.76
COc1ccc(C)cc1CCNS(=O)(=O)c1ccc2c(c1)CCC(=O)N2 | -14.2
O=C(c1ccoc1)N1CCc2c(COCc3ccncc3)cncc2C1 | -1.129
CCn1nnc(NCc2ccccc2OCc2ccc(Cl)cc2)n1 | 122
CCn1nc(C)c2c1cnn2CC(=O)NC(C)c1cccc(OC)c1 (configuration not stated) | 108.9
O=C(O)COc1ccc(Cl)cc1CN1CCC2(CCOCC2)CC1 | 5.352
CN(Cc1cnn(C)c1)S(=O)(=O)N1CCCCCC1 | 16.54
OCc1ccc(OCC(F)(F)F)cc1 | 0.2216
CCNC(=O)[C@@H]1C[C@H](NC(=O)c2ccc(C)s2)CN1Cc1ccc(C)o1 | 103.2
CN(Cc1cnn(C)c1)C(=O)NCc1csc(Br)c1 | 2.853
